The whole screen tested about 410,000 compounds, of which about 18,000 (4.4%) were called active. Another 7% or so got no clear call; they are omitted. No stated cut-off is given here; in the data, active means activity change below about -60%; inconclusive means no clear call, values can overlap the other calls; inactive means above about -39%. Shown is part of a subset that was picked to be rich in actives.
Assay: qHTS Assay for inhibitors of the human cytomegalovirus (HCMV)
Details: HFF cells, HCMV-luciferase reporter, 72 h; at 57.5 µM; hits give low values
Procedure, shortened: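 Screen run at 2 compound doses on HFFs infected with reporter HCMV, MOI 1 PFU/cell. Luciferase activity from cell lysates at 72 h post infection gave inhibition relative to buffer-only and Salinomycin wells.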
On the % scale 0 is the no-effect control and ±100 the full control effect.

Structure (SMILES) | activity change, negative = inhibition
Cc1ccc(C(C(=O)NCC2CCCO2)N(C(=O)c2snc(C(N)=O)c2N)c2ccc(C(C)C)cc2)o1 (stereo unspecified) | -9.39% (inactive)
CCOc1cc(C(=O)OCC(=O)Nc2cccc(C)c2)ccc1OCC(=O)N1CCOCC1 | -3.23% (inactive)
CSc1ncc(Cl)c(C(=O)Nc2ccc(S(=O)(=O)N3CCCC(C)C3)cc2)n1 (stereo unspecified) | -86% (active)
O=C(NCCN1CCN(C(=O)c2cccc([N+](=O)[O-])c2)CC1)C(=O)NCc1ccc(Cl)cc1 | 27.7% (inactive)
Cn1c(N)c(C(=O)COC(=O)c2ccc3ccccc3c2)c(=O)n(C)c1=O | 7.39% (inactive)
Cc1ccc(CNC(=O)CCC(=O)N2Cc3ccccc3Oc3ncccc32)cc1 | -2.66% (inactive)
COc1ccc(-c2c(C)nn3c(N4CCC(C(=O)NCCC(C)C)CC4)cc(C)nc23)cc1OC | 1.6% (inactive)
O=c1c2ccccc2nc2n1C(CSc1ccc(Cl)cc1)CN2 (stereo unspecified) | 59.6% (inactive)
CCNS(=O)(=O)c1ccc(CCC(=O)N2CCN(c3cc(Cl)ccc3C)CC2)cc1 | -68.5% (active)
CCCn1c2ccccc2c2cnn(CC(=O)N(CC)c3cc(C)ccc3C)c(=O)c21 | -37.8% (inactive)
CCC1(CC)NC(=O)N(CC(=O)OCC(=O)NC(=O)c2ccccc2)C1=O | -39.9% (inactive)
Cc1cc(S(=O)(=O)N2CCOCC2)ccc1OCC(=O)N1CCOCC1 | -17.6% (inactive)
CCOc1ccc(OCC)c(NS(=O)(=O)c2ccc3[nH]c(=O)ccc3c2)c1 | 17.6% (inactive)
O=C(CN1C(=O)COc2ccc(S(=O)(=O)N3CCCCCC3)cc21)N1CCN(c2cccc(C(F)(F)F)c2)CC1 | -23.3% (inactive)
Cc1ccc(C)c(OCCC(=O)Nc2cccc(S(=O)(=O)N3CCCC3)c2)c1 | -23.7% (inactive)
O=C(CCCC(=O)N(CC(=O)NC1CCCC1)Cc1ccccc1Cl)Nc1ccccn1 | -99.6% (active)
CCC(CC)c1nn2cc(-c3ccccc3)nc2s1 | -21.9% (inactive)
C=CCSC1=C(C#N)C(c2cc(Br)c(O)c(OC)c2)CC(=O)N1 (stereo unspecified) | -10.5% (inactive)
O=C1/C(=C/c2cccs2)SC(=S)N1C1CCS(=O)(=O)C1 (stereo unspecified) | -80.8% (active)
Cc1cccc(-n2nc3c(c2NC(=O)c2ccc(Br)o2)CSC3)c1C | 14.4% (inactive)
CC(Oc1ccc2ccccc2c1)C(=O)NNC(=S)NC(=O)c1ccco1 (stereo unspecified) | -3.96% (inactive)
O=C(NCCN1CCN(Cc2ccccc2)CC1)c1cc2c(=O)[nH]c3ccccc3c2s1 | -8.01% (inactive)
CCN(c1ncnc2c1cnn2-c1ccc(C)cc1)C1CCCCC1 | -79.6% (active)

Structure (SMILES) | activity change, negative = inhibition
Cc1ccc(S(=O)(=O)NNC(=O)/C=C/c2cccc(F)c2)cc1 | -26.4% (inactive)
COC(=O)C[C@@H]1C=C[C@@H](NC(=O)c2cccnc2)[C@@H](CO)O1 | -9.71% (inactive)
CCc1nn(CC(=O)N2CCN(c3cccc(C(F)(F)F)c3)CC2)c(=O)c2cc3occc3n12 | -6.95% (inactive)
COc1ccc(NC(=O)CSc2nc3ccccc3[nH]2)cc1 | 2.79% (inactive)
COc1ccccc1N(C)S(=O)(=O)c1ccc(C(=O)N2CCC(C(N)=O)CC2)cc1 | 63.1% (inactive)
CCOc1cc2[nH]c(=S)n(CCCN3CCCC3=O)c(=O)c2cc1OCC | -13% (inactive)
O=C(Nc1nc2c(s1)CCCC2)c1ccccc1F | -68.5% (active)
Cc1ccc(O)c(-c2cc(C(=O)NCc3ccccc3)[nH]n2)c1 | 1.75% (inactive)
CN(Cc1ccccc1)C(=O)CCS(=O)(=O)c1cc(Br)cc2c1N(C(=O)C1CC1)CC2 | -14.4% (inactive)
O=C(Nc1ccccc1)N1CCC(C(=O)N2CCN(Cc3ccccc3)CC2)CC1 | 0% (inactive)
CCCCN(CC)C(=O)CN(C)S(=O)(=O)c1cccc2nsnc12 | 0.246% (inactive)
COc1ccc(CCn2c(=N)c(C(=O)NCc3ccco3)cc3c(=O)n4cccc(C)c4nc32)cc1 | -83.4% (active)
Cc1cccc(NC(=O)c2nc(S(=O)(=O)Cc3ccccc3)ncc2Cl)c1 | -100% (active)
CNP1(NC)=Nc2nn(-c3ccccc3)c(N)c2C(c2ccccc2)=N1 | 43.5% (inactive)
COCCNC(=S)N/N=C/c1c(C)[nH]c2ccccc12 | -68.5% (active)
Cn1c(=O)c2c(nc(SCC(=O)Nc3ccc(F)cc3)n2Cc2ccccc2)n(C)c1=O | 5.41% (inactive)
COc1ccc(N2CCN(C(=O)C3CCCN(C(=O)c4cc5sccc5n4C)C3)CC2)cc1 (stereo unspecified) | -14.9% (inactive)
CCc1ccc(C(=O)CC2(O)C(=O)N(CCc3ccccc3)c3ccc(Br)cc32)cc1 (stereo unspecified) | -104% (active)
Cc1cc(C(=O)NNC(=O)CCC2CCCCC2)c(C)o1 | -17% (inactive)
OCCC1CN(Cc2ccc3nsnc3c2)CCN1C1CCCCC1 (stereo unspecified) | 11.1% (inactive)
COc1ccc(NC2=CC(=S)NC(C)(C)C2)cc1 | 42.8% (inactive)
Cc1cccc(OCCSc2nc3ccc(NC(=O)COc4ccccc4C)cc3s2)c1 | -12.2% (inactive)
CCOc1cc(N2CCOCC2)c(OCC)cc1NC(=O)C1=NN(c2cccc(C)c2)C(=O)CC1 | -25.4% (inactive)

Structure (SMILES) | activity change, negative = inhibition
COC(=O)C1=CN(c2c(C)cc(C)cc2C)C(N)=C(C#N)C1c1cccc(F)c1 (stereo unspecified) | -18.9% (inactive)
CCOc1ccccc1C(=O)Nc1ccc(S(=O)(=O)N2CCCCC2c2cccnc2)cc1 (stereo unspecified) | -33.6% (inactive)
CCOC(=O)N1CCc2c(sc(NCc3cccc(F)c3)c2C(=O)Nc2ccccc2OCC)C1 | 30.2% (inactive)
COc1ccc(C(=O)NC2CC(C)(C)Cc3c2cnn3-c2ccccc2)c(OC)c1 (stereo unspecified) | -62.5% (active)
CCOc1ccc(CCN2C(=O)C(=O)N([C@@H](Cc3ccc(O)cc3)CN3CCC[C@H]3CN3C(=O)C(=O)NC[C@@H]3CC(C)C)C[C@@H]2Cc2ccccc2)cc1 | -26.1% (inactive)
Cc1ccc(NC(=O)CN2C(=O)C(c3ccc(F)cc3)=NC23CCCCCC3)c(C)c1 | 0.733% (inactive)
CCCCCn1c(=O)[nH]c2cc(C(=O)Nc3ccc(F)cc3)ccc2c1=O | 3.61% (inactive)
CCNC(=O)COC(=O)CCNC(=O)c1cccc(C)c1 | -28.9% (inactive)
COc1ccc(CNC(=O)c2cc3c(=O)[nH]c4ccc(C)cc4c3s2)c(OC)c1 | -17.4% (inactive)
COc1ccc(N(C(=O)c2snc(C(N)=O)c2N)C(C(=O)NC2CCCC2)c2ccco2)cc1OC (stereo unspecified) | -8.05% (inactive)
CCCN1CCN(CCCNC(=O)c2ccc3nc(Cc4ccccc4)oc3c2)CC1 | 8.36% (inactive)
COc1ccc(-c2nnc(SCC(=O)Nc3ccc(C(C)C)cc3)nc2-c2ccc(OC)c(OC)c2)cc1OC | 2% (inactive)
CCOc1ccccc1NC(=O)C1CCCN(C(=O)Nc2ccccc2)C1 (stereo unspecified) | -21.6% (inactive)
O=C(NCc1cccc(C(F)(F)F)c1)c1cccc(S(=O)(=O)N2CCN(Cc3ccccc3)CC2)c1 | 0.707% (inactive)
CCOC(=O)c1ccc(NC(=O)Cn2c(=O)cc(C)c3c(C)nn(-c4cccc(F)c4)c32)cc1 | 2.32% (inactive)
CCC(C)(O)C(=O)OC1C(=O)OC2CC3C(C)=CC(=O)C(O)C3(C)C3C4(O)OCC23C1C(C)C4O (stereo unspecified) | -96.7% (active)
COc1cc2nc(SCc3ccc(F)cc3)n3nc(CCn4c(C)nc5ccccc54)nc3c2cc1OC | -1.21% (inactive)
Cc1ccc2nc(CNC(=O)c3ccccc3)[nH]c2c1 | 61% (inactive)
COc1ccc(CNC(=O)CS(=O)Cc2nc(-c3cccc(C)c3)oc2C)cc1 (stereo unspecified) | -7.8% (inactive)
CCCCCn1c(=O)[nH]c2cc(C(=O)Nc3cc(C)cc(C)c3)ccc2c1=O | -0.639% (inactive)
CCCOc1ccc(Cc2c(Cl)nc(SC)nc2NC)cc1 | -93.9% (active)
COc1ccc(NC(=O)/C(N=Nc2cccc(S(=O)(=O)Nc3ccc(SC(F)F)cc3)c2)=C(\C)O)cc1 | -70.6% (active)
Cc1ccc(-c2noc(-c3nnn(-c4cccc(C(F)(F)F)c4)c3N)n2)cc1 | 15.9% (inactive)

Structure (SMILES) | activity change, negative = inhibition
CC(C)(C)c1ccc(C(=O)NCC(c2ccco2)S(=O)(=O)c2ccc(F)cc2)cc1 (stereo unspecified) | -16.6% (inactive)
Cc1c(Cl)cccc1-c1ccc(CNCCCSc2nnnn2C)o1 | -0.502% (inactive)
O=C(Nc1ccc(S(=O)(=O)N2CCOCC2)cc1)C1CCN(S(=O)(=O)c2ccc(Cl)cc2)CC1 | -78.5% (active)
O=C(O)CCc1cccnc1 | -25.2% (inactive)
CC(=O)c1ccc(S(=O)(=O)NCCC(=O)N2CCN(c3ccccn3)CC2)cc1 | 60.8% (inactive)
Cc1nc2c(c(C)nn2-c2ccccc2)c(C)c1CCC(=O)NCCc1ccc(Cl)cc1 | -1.35% (inactive)
Cc1ccc(S(=O)(=O)N(C)C)cc1NC(=O)c1ccccc1Br | -5.46% (inactive)
COc1ccc(N(CC(=O)Nc2ccc(F)c(F)c2)S(=O)(=O)c2c(C)[nH]c(=O)[nH]c2=O)cc1 | 0% (inactive)
CCCCCCOc1ccc(OC(=O)c2cccnc2)cc1 | -79.3% (active)
COc1cccc(C(=O)N2CCC(n3nccc3NC(=O)C3CCOC3)CC2)c1 (stereo unspecified) | -18.9% (inactive)
CCCC(O)(CCC)C(=O)NN(C(=O)CCl)c1cccc(C)c1 | -101% (active)
O=C(Cn1cc(C(=O)c2cccs2)c2ccccc21)NCc1cccs1 | -5.26% (inactive)
Cc1cn(C)c(CC(=O)NCc2ccc(Cl)cc2)c1C(=O)O | -3.74% (inactive)
CCOc1cccc(/C=N/NC(=S)NCCN2CCOCC2)c1O | -99.8% (active)
O=C(CCc1ccc(S(=O)(=O)N2CCOCC2)cc1)OCC(=O)c1ccc(Br)cc1 | 49% (inactive)
COc1ccc(CCNc2nc3c(-c4cccc(F)c4)nnn3c3ccccc23)cc1OC | 30.2% (inactive)
CSc1ncc(C(=O)NCc2ccccc2Cl)c(C(F)(F)F)n1 | -2.41% (inactive)
O=C(CCCN1C(=O)/C(=C/c2ccco2)SC1=S)Nc1ccccc1 | -96.7% (active)
COCCN(CCOC)c1nc(N)c2c(N)nc3c(c2c1C#N)CC(=O)N3Cc1ccc(Cl)cc1 | 30.8% (inactive)
O=c1nc(N2CCOCC2)nc2n1CCO2 | -26.3% (inactive)
O=C(OC1CCCCC1=O)c1cccc(S(=O)(=O)NCc2ccccc2)c1 (stereo unspecified) | -28.2% (inactive)
Cc1nc(SCC(=O)Nc2ccc(C(=O)O)cc2)n[nH]1 | -2.57% (inactive)

Source: PubChem BioAssay AID1259415 (National Center for Advancing Translational Sciences (NCATS), 2018)
